This is part of a sample that, as a whole, favours compounds with a hit. Of some 83,000 tested, about 20% had one in any assay.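 Assay: single dose, 48 h. Readout: percent growth (0 = no net growth; negative = cell death). Active: <10.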 Values without a mark were called inactive. Calls of active or inactive are those of the source.

Among the test systems are SR leukemia; RPMI-8226 leukemia; OVCAR-8 ovarian; OVCAR-5 ovarian; OVCAR-4 ovarian; SK-OV-3 ovarian; OVCAR-3 ovarian; HS 578T breast; NCI/ADR-RES ovarian; T-47D breast; BT-549 breast; MDA-MB-435 melanoma; SW-620 colon; MCF7 breast; HCT-116 colon; HCC-2998 colon; KM12 colon.
What all share (experiment): NCI-60 one-dose screen, 48 h (100 = growth as untreated, 0 = no growth, -100 = all killed)
Settings in all cases: 10 µM unless noted

In the case of `Cc1ccc(/C=C2\CN(C(=O)OC(C)(C)C)C/C(=C\c3ccc(C)cc3)C2=O)cc1`, the growth was -13.1% (active) with SR leukemia; -25.8% (active) in the assay on RPMI-8226 leukemia; 25% in the assay on OVCAR-8 ovarian; 112% with OVCAR-5 ovarian; 65.4% in the assay on OVCAR-4 ovarian; 104% with SK-OV-3 ovarian. Moreover, the growth is 7.18% (active) with OVCAR-3 ovarian; 59.6% in the assay with HS 578T breast; 76.3% in the assay on NCI/ADR-RES ovarian; 61.1% in the assay on T-47D breast; 99.9% in the assay with BT-549 breast; -44.4% (active) with MDA-MB-435 melanoma. Also, the growth is 5.21% (active) with SW-620 colon; 15.7% with MCF7 breast; -44.4% (active) with HCT-116 colon; 29.5% with HCC-2998 colon; -16% (active) in the assay on KM12 colon.

`O=C1C(Cl)=C(Nc2ccc(O)cc2)C(=O)N1Cc1ccc(Cl)cc1`: the growth was 5.96% (active) with SR leukemia; 26.1% in the assay with RPMI-8226 leukemia; 65% in the assay on OVCAR-8 ovarian; 85.3% in the assay on OVCAR-5 ovarian; 77.5% in the assay on OVCAR-4 ovarian; 88.1% in the assay with SK-OV-3 ovarian. In addition, the growth was 40.8% with OVCAR-3 ovarian; 78.6% in the assay with HS 578T breast; 81.3% in the assay with NCI/ADR-RES ovarian; 66.5% with T-47D breast; 43.2% in the assay on BT-549 breast; -30.6% (active) in the assay on MDA-MB-435 melanoma. Further, the growth is 17.6% with SW-620 colon; 18.1% with MCF7 breast; 30.9% in the assay with HCT-116 colon; 79.9% with HCC-2998 colon; 14.9% in the assay with KM12 colon.

For the compound `COc1ccc(-c2cc(-c3ccc(Cl)cc3)c(C#N)c(=O)n2CCCCC(=O)Nc2ccccc2N)cc1`, the growth in the assay on SR leukemia is 15.5%; with RPMI-8226 leukemia it was 0.147% (active); in the assay on OVCAR-8 ovarian, 42.8%; with OVCAR-5 ovarian it was 58.6%; in the assay with OVCAR-4 ovarian, 66.5%; with SK-OV-3 ovarian, 78%. The growth with OVCAR-3 ovarian was 69.5%; in the assay on HS 578T breast it was 75.7%; in the assay on NCI/ADR-RES ovarian it was 37.3%; in the assay with T-47D breast, 37.5%; in the assay with BT-549 breast it was 46.1%; with MDA-MB-435 melanoma it was 39%. The growth was 71.8% in the assay with SW-620 colon; 41.6% with MCF7 breast; 24.4% in the assay on HCT-116 colon; 68.3% with HCC-2998 colon; 39.4% in the assay on KM12 colon.

Regarding `Cc1ccc(-c2nc(N3CCNCC3)c3oc(-c4ccccc4)nc3n2)cc1`, the growth with SR leukemia is -44% (active); in the assay with RPMI-8226 leukemia, -54.7% (active); with OVCAR-8 ovarian, -66.4% (active); with OVCAR-5 ovarian it was 14.7%; in the assay with OVCAR-4 ovarian, -51.6% (active); with SK-OV-3 ovarian, 87.4%. Further, the growth was -89.5% (active) in the assay on OVCAR-3 ovarian; -7.69% (active) in the assay with HS 578T breast; -23.1% (active) with NCI/ADR-RES ovarian; -57.8% (active) in the assay on T-47D breast; 85.1% with BT-549 breast; -81% (active) with MDA-MB-435 melanoma. The growth is -55.1% (active) in the assay with SW-620 colon; -74.6% (active) with MCF7 breast; -71% (active) with HCT-116 colon; -61.1% (active) in the assay with HCC-2998 colon; -89.1% (active) with KM12 colon.

As to `O=C(CSc1nc2ccc([N+](=O)[O-])cc2[nH]1)Nc1cccc(C(F)(F)F)c1`, the growth in the assay with SR leukemia is 14.5%; in the assay with RPMI-8226 leukemia it was -11.8% (active); in the assay on OVCAR-8 ovarian, 13.8%; in the assay on OVCAR-5 ovarian, 63.5%; with OVCAR-4 ovarian, 12%; in the assay on SK-OV-3 ovarian, 27.1%. The growth was 20.7% with OVCAR-3 ovarian; 24.8% in the assay with HS 578T breast; 21.9% in the assay with NCI/ADR-RES ovarian; 6.1% (active) with T-47D breast; 16.5% in the assay with BT-549 breast; 13.8% in the assay on MDA-MB-435 melanoma. The growth in the assay on SW-620 colon was 28.2%; in the assay on MCF7 breast it was 15.7%; with HCT-116 colon, 12.8%; in the assay with HCC-2998 colon, 30.7%; in the assay with KM12 colon, 17.1%.

On to `C=CCc1c(O)c(C(=O)/C=C/c2ccc(Cl)cc2)c(OC)c2ccoc12`, for which the growth in the assay on SR leukemia is 17.7%; in the assay on RPMI-8226 leukemia it was 8.82% (active); in the assay on OVCAR-8 ovarian, 42.6%; in the assay on OVCAR-5 ovarian it was 100%; in the assay with OVCAR-4 ovarian it was 57.3%; with SK-OV-3 ovarian it was 66.4%. Further, the growth was 32.8% with OVCAR-3 ovarian; 81% in the assay on HS 578T breast; 39.1% in the assay on NCI/ADR-RES ovarian; 39.9% in the assay with T-47D breast; 47.8% in the assay with BT-549 breast; 18.2% in the assay with MDA-MB-435 melanoma. For the same compound, the growth is 37.3% in the assay on SW-620 colon; 21.4% with MCF7 breast; 17.2% in the assay with HCT-116 colon; 63.3% in the assay on HCC-2998 colon; 41.1% with KM12 colon.

For the compound `CNc1nc(S(=O)c2ccc(C#N)cc2)nc2ccccc12` (stereo unspecified), the growth with SR leukemia is 29.4%; in the assay on RPMI-8226 leukemia it was 61%; in the assay on OVCAR-8 ovarian it was 87.8%; in the assay on OVCAR-5 ovarian, 81.2%; with OVCAR-4 ovarian it was 68.6%; in the assay on SK-OV-3 ovarian, 98.6%. The growth in the assay on OVCAR-3 ovarian is 53.4%; in the assay with HS 578T breast, 79.9%; in the assay on NCI/ADR-RES ovarian, 97.8%; in the assay with T-47D breast, 62.4%; in the assay on BT-549 breast it was 74.6%; with MDA-MB-435 melanoma it was 88%. Moreover, the growth with SW-620 colon was 76%; with MCF7 breast, 72.1%; with HCT-116 colon, 51.4%; in the assay with KM12 colon, 99%.

As to `CCNc1nc(-c2ccc(Cl)c(OC)c2)c(-c2ccnc(NCCCNS(=O)(=O)c3ccc(Cl)cc3)n2)s1`, the growth was 43.4% in the assay on SR leukemia; 45.9% in the assay with RPMI-8226 leukemia; 51% in the assay on OVCAR-8 ovarian; 87.6% with OVCAR-5 ovarian; 83% in the assay on OVCAR-4 ovarian; 42.1% with SK-OV-3 ovarian. Moreover, the growth was 81.2% with OVCAR-3 ovarian; 64.3% with HS 578T breast; 77.6% with NCI/ADR-RES ovarian; 37.4% in the assay on T-47D breast; 52% in the assay on BT-549 breast; 24.8% with MDA-MB-435 melanoma. Moreover, the growth with SW-620 colon was 80.9%; in the assay on MCF7 breast, 66.3%; in the assay with HCT-116 colon, 42.4%; in the assay with HCC-2998 colon, 102%; in the assay with KM12 colon it was 65.3%.

On to `CC(C)(C)[Si](C)(C)O[C@H]1C(=O)C=CN2CC=C[C@@H]12`, for which the growth in the assay with SR leukemia is 81.8% [100 µM]; in the assay on RPMI-8226 leukemia, 115% [100 µM]; in the assay with OVCAR-8 ovarian it was 97% [100 µM]; in the assay on OVCAR-5 ovarian it was 94.4% [100 µM]; with OVCAR-4 ovarian, 110% [100 µM]; in the assay on SK-OV-3 ovarian it was 101% [100 µM]. The growth was 103% [100 µM] in the assay with OVCAR-3 ovarian; 95.3% [100 µM] in the assay with HS 578T breast; 106% [100 µM] with NCI/ADR-RES ovarian; 92% [100 µM] with T-47D breast; 137% [100 µM] in the assay with BT-549 breast; 102% [100 µM] with MDA-MB-435 melanoma. The growth in the assay with SW-620 colon was 104% [100 µM]; with MCF7 breast, 96.5% [100 µM]; in the assay on HCT-116 colon, 92.9% [100 µM]; in the assay on KM12 colon, 104% [100 µM].
